Compound activity deposited in PubChem by several laboratories.
GDH-TPI counter: counter-screen for M. tuberculosis FBA inhibitors: GDH-TPI coupled enzymes | GDH-TPI coupled enzyme counterscreen, NADH absorbance | inhibition, % at 4.8 µM | 360,000 compounds, 1.2% hits; in the data active = inhibition above about 30%;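 note: 0% = DMSO wells and 100% = wells lacking the enzyme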
BJeLR lethal: kills HRASV12-expressing BJeLR cells | BJeLR (HRASV12) viability, CellTiter-Glo ATP luminescence, 48 h | inhibition, % (test concentration not listed) | 300,000 compounds, 0.17% hits; in the data active = inhibition above about 50%
PfHsp40 yeast: rescue of PfHsp40-mediated yeast toxicity; growth rescue, % at 12.5 µM; 340,000 compounds, 0.68% hits; S. cerevisiae expressing PfHsp40, growth rescue, ATP luminescence; AID 504582; in the data active = growth rescue above about 28%, passing the limit was not always enough;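 note: yeast W303a lacking pdr1 and pdr3 grown in galactose medium; growth measured after three days at 30 °C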
Mtb FBA inh: inhibits M. tuberculosis FBA enzyme; inhibition, % at 1 µM; purified M. tuberculosis FBA, fluorescence read-out; P9WQA3; 360,000 compounds, 2.3% hits; in the data active = inhibition above about 27%;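 note: 0% = vehicle and 100% = reference inhibitor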
Target sequence (P9WQA3 whole entry, looked up): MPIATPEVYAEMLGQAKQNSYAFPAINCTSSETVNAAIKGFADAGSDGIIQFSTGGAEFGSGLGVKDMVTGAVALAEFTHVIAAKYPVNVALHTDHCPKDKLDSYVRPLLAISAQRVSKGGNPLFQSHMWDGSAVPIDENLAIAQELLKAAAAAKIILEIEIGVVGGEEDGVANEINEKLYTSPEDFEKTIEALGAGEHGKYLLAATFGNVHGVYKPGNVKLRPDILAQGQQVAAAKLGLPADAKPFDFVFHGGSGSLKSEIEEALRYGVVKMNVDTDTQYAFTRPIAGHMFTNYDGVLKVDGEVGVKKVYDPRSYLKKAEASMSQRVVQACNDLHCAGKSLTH
PrP 5UTR inh: inhibition of PrP 5' UTR reporter expression; cell-based PrP 5' UTR mRNA reporter, plate reader; inhibition, % (test concentration not listed); 340,000 compounds, 0.35% hits; AID 488862; in the data active = inhibition above about 52%; note: 0 = median of the neutral control wells
PrPC surface inh: cell surface PrPC inhibition, primary TR-FRET screen; P04156; TR-FRET read-out; inhibition, % at 13.8 µM; 370,000 compounds, 0.43% hits; AID 720596; in the data active = inhibition above about 24%; note: 0% = median of the test wells and 100% = reference compound wells
Numbers without * were called inactive; . = no result shown; + = active, no number. A selection: hits, their analogues and other compounds. The true share with any hit is near 4.5%.

SMILES | GDH-TPI counter | BJeLR lethal | PfHsp40 yeast | Mtb FBA inh | PrP 5UTR inh | PrPC surface inh
COC(=O)C(C(=O)Nc1nc2ccccc2s1)C1CCCC1 (centres undefined) | 4 | 4 | 1 | 0 | -18 | 8
COC(CNC(=O)c1coc2nc3ccccc3nc12)OC | 29 | 3 | 1 | 120* | -30 | -6
CCc1ccccc1N(CC(=O)Nc1cccnc1)S(=O)(=O)c1ccccc1 | -6 | 5 | -2 | 0 | -24 | -9
O=C(O)c1cccc(C(=O)O)c1S(=O)Cc1ccccc1 (centres undefined) | . | . | . | . | . | 8
CN(C)/C=C1\N=C(c2cccnc2Oc2ccc(Cl)cc2)OC1=O | 32* | -13 | 0 | 1 | -48 | 2
O=C(N/N=C/c1ccc(OC(=O)c2ccco2)cc1)c1ccc[n+]([O-])c1 | 36* | 5 | 3 | -2 | -8 | 0
COc1ccc(N=c2oc3cc(O)ccc3cc2C(=O)NCC2CCCO2)c(OC)c1 (centres undefined) | 32* | 0 | 0 | + | -4 | 7
CCCC1COC(Cn2cncn2)(c2ccc(C)cc2)O1 (centres undefined) | 2 | 4 | 132* | 2 | -19 | -8
COc1cc(S(=O)(=O)NC2CCCCC2)ccc1Cl | 13 | -6 | 91* | 3 | 12 | -1
COc1c(CC=C(C)C)c(O)cc2oc(=O)c3c4ccc(O)cc4oc3c12 | 5 | -8 | . | 142* | . | .
COC(=O)Nc1ccc2ccc3c(NC(=O)OC)ccc4ccc1c2c43 | 44* | . | 7 | + | -23 | 1
COc1ccc(CCNC(=O)C2CC2)cc1 | 8 | 3 | 2 | -21 | -10 | 1
Cc1ccc(C(=O)N/N=C/c2cn(Cc3ccccc3)c3ccccc23)cn1 | 24 | -3 | 1 | -2 | 5 | 16
CC(=O)Nc1ccc(S(=O)(=O)N=S(C)C)cc1 | 9 | 6 | 1 | 3 | -18 | 3
C=CCCC1(CCC)C(=O)/C(=C(\O)c2ccccc2)C(=O)C(CCC)=C1OC (centres undefined) | . | . | . | . | . | 2
COCCNc1nc(NCCN2CCNC2=O)c2sccc2n1 | 12 | . | . | 3 | . | -1
Cc1cc2nn(-c3ccccc3)nc2cc1NC(=O)c1cccs1 | 28 | 9 | 1 | -3 | -82 | -6
CC(=O)c1cc(-c2ccccc2-c2ccccc2)c(=O)n2c1CCC2 | . | . | . | . | . | -2
COCCCNC(=O)C[C@H]1C[C@@]2(C(=O)OC)C(=C[C@H](C3CCCC3)O[C@@H]2C)N(CCc2ccc(OC)c(OC)c2)C1=O | . | . | . | . | . | -1
C=Cn1ccnc1CC(O)c1ccc(OC)cc1 (centres undefined) | 5 | -4 | 3 | 2 | -7 | -4
COc1cccc(CSc2nc3ccccc3cc2C=O)c1 | -4 | 58* | 1 | 6 | -2 | 0
C#CCNC(=O)C1=C[C@@H](c2ccc3c(c2)OCO3)C[C@@H](OCCCCO)O1 | 10 | 3 | -1 | 1 | 1 | -3
COc1ccc(C=C(C#N)c2ccc(OC)cc2)cc1 | 19 | . | 2 | 1 | -49 | 0
CC(C)(C)OC(=O)c1c(N)n(Cc2ccco2)c2nc3ccccc3nc12 | 16 | -5 | -1 | 114* | -29 | -14
COc1cc(OC)c(OC)cc1C=Cc1ccc2ccccc2n1 | 31* | . | . | 7 | . | -12
SMILES | GDH-TPI counter | BJeLR lethal | PfHsp40 yeast | Mtb FBA inh | PrP 5UTR inh | PrPC surface inh
CCC1(CC)C(=O)NC(=Nc2cccc(C(F)(F)F)c2)NC1=O | 3 | -20 | 111* | 4 | -17 | -6
Cn1c(SCCc2ccccc2)nnc1-c1ccco1 | . | . | . | . | . | 1
O=C(OCC(=O)N1CCOCC1)c1cc(S(=O)(=O)N2CCOCC2)c(Cl)cc1Cl | 10 | . | 0 | 1 | -9 | 4
Cc1cc(=O)oc2c3c(cc(OCC(=O)NCc4ccco4)c12)OC(C)(C)CC3 | 13 | -2 | 2 | + | -17 | 16
Cc1csc(NC(=O)CSc2ncnc3ccccc23)n1 | 11 | -13 | 6 | -1 | -16 | 18
C[C@H]1CN([C@@H](C)CO)C(=O)c2cc(Br)cnc2O[C@H]1CN(C)C(=O)c1ccccn1 | 2 | . | . | 0 | . | -7
Cc1ccc(NC(=O)CC2SC(=Nc3ccc(O)cc3)NC2=O)cc1 (centres undefined) | 6 | 7 | -2 | 4 | -10 | 12
CC(=O)Nc1ccc(NC(=O)C(C)OC(=O)CCCN2C(=O)c3cccc4cccc(c34)C2=O)cc1 (centres undefined) | 6 | 2 | 14 | 14 | 4 | -13
COc1ccc2nc(N(CCN(C)C)C(=O)/C=C/c3cccs3)sc2c1 | 32* | -8 | 0 | 0 | -10 | 3
O=C1OC(c2ccccc2)=N/C1=C\N1CCCCC1 | 41* | -6 | -1 | -3 | -80 | -4
CSC1=N/C(=C/c2cccnc2)C(=O)N1Cc1ccccc1 | 32* | 5 | -1 | 9 | -19 | -2
CNC(=S)Nc1ccc(C23CC4CC(CC(C4)C2)C3)cc1 | -9 | -6 | 179* | 1 | -21 | 3
c1ccc2c(c1)nc1n2CCN1CCN1CCCC1 | -5 | -6 | 44* | 3 | -14 | 2
CCOC(=O)c1cc2c(=O)n3cccc(C)c3nc2n(CCOC)c1=NC(C)=O | 1 | 4 | 1 | + | -20 | -7
CCN(CC)c1ccc(/C=N/NC(=O)CNC(=O)/C=C/c2ccco2)cc1 | 44* | 0 | -2 | 7 | 12 | -10
COc1ccc2cc(CNCCOCCOCCNCc3ccc4cc(OC)ccc4c3)ccc2c1 | 5 | . | 1 | 3 | 0 | 32*
CCOC(=O)c1cc2c(=O)n3ccccc3nc2n(CCCOC)c1=NC(=O)c1ccncc1 | 17 | -5 | 1 | + | 3 | -19
O=C(CCn1c(=S)oc2ccccc21)NCCC1=CCCCC1 | 0 | 0 | -1 | 4 | -17 | -7
CCN1CCN(S(=O)(=O)c2cc(OCC(=O)NC3CCCCC3)c(C)cc2Cl)CC1 | 52* | 1 | -2 | -7 | -10 | 13
C=CCNC(=S)Nc1sc2c(c1C(=O)OCC)CC(C(C)C)OC2 (centres undefined) | 32* | 6 | 1 | 1 | -10 | -7
COC(=O)[C@@]12C[C@@H](CC(=O)N3CCOCC3)C(=O)N(Cc3cccc4ccccc34)C1=CCC(C)(C)C2 | . | . | . | . | . | 9
CCOC(=O)c1c(-c2ccccc2)oc2ccc(O)cc12 | 7 | -13 | 318* | 3 | -16 | -6
N#C/C(=C(/O)CSc1ccccn1)c1nc2ccccc2s1 | 7 | 17 | 0 | -4 | -16 | 6
C=CCn1c(-c2cccc(OC)c2)n[nH]c1=S | 0 | -3 | 0 | 1 | -24 | 2
Cc1[nH]c(N=Nc2ccccc2)nc1N=Nc1ccccc1 | 13 | 5 | 80* | -27 | -23 | 1
COc1ccc(CC(N)c2csc(NC(=O)c3cc(C(C)(C)C)oc3C)n2)cc1 (centres undefined) | 8 | . | . | 1 | . | 2
N#CC(C#N)=Cc1ccc(O)c(O)c1 | 23 | . | 0 | 1 | 6 | 8
